Experimental data as given in the supplement of paper PMC10849652.
The full data set covers some 7,900 targets. This sample favours those with a hit. About 0.6% of all pairs of compound and target were hits.

Assays:
Assay in all cases: log2 fold change, soluble protein after heating vs DMSO (PISA); higher = thermal stabilisation; K562 cells, 10 uM, 30 min; active = over 0.2 and 3.5 SD of the protein, either way, in both replicates (recomputed)
[1] = compound: Cc1ccc(NC(=O)c2ccc(CN3CC[C@H](N(C)C)C3)c(C(F)(F)F)c2)cc1Nc1nccc(-c2cncnc2)n1 [bafetinib]
In short: (§1)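 Soluble protein was quantified by TMTpro 16plex LC-MS/MS after channel sums were equalised. It was obtained as the supernatant after 21,000xg for 90 min from pooled aliquots of K562 cells (2×10^6 cells/mL, 10 μM compound, 30 min) heated for 3 min across 48°C-58°C and extracted in PBS with 0.5% NP-40 at 4°C. Thermal stability values are relative to control samples and come from duplicates. They are given as log2 fold changes.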

[2] = compound: Cc1cccc(CC(=O)N2CCc3c2ccc(-c2cn(C)c4ncnc(N)c24)c3F)n1
In short: as §1

[3] = compound: Cc1cn(-c2cc(NC(=O)c3ccc(C)c(Nc4nccc(-c5cccnc5)n4)c3)cc(C(F)(F)F)c2)cn1 [nilotinib]
In short: as §1

[4] = compound: Cc1nc(Nc2n[nH]c3c2CN(C(=O)N[C@H](CN(C)C)c2ccccc2)C3(C)C)c2sccc2n1
In short: as §1

[5] = compound: Cc1nc(Nc2ncc(C(=O)Nc3c(C)cccc3Cl)s2)cc(N2CCN(CCO)CC2)n1 [dasatinib]
In short: as §1

[6] = compound: Cc1ncc(-c2ccnc(Nc3ccc(S(C)(=O)=O)cc3)n2)n1C(C)C
In short: as §1

[7] = compound: Cn1cc(-c2ccc3c(c2)CCN3C(=O)Cc2cccc(C(F)(F)F)c2)c2c(N)ncnc21
In short: as §1

[8] = compound: Cn1cc(-c2ccc3nnc(C(F)(F)c4ccc5ncccc5c4)n3n2)cn1
In short: as §1

[9] = compound: FC(F)(F)c1ccc(/C=C/c2nc(COc3ccc(CCCCn4ccnn4)cc3)co2)cc1 [mubritinib]
In short: as §1

[10] = compound: Cn1cncc1[C@@](N)(c1ccc(Cl)cc1)c1ccc2c(c1)c(-c1cccc(Cl)c1)cc(=O)n2C [tipifarnib]
In short: as §1

Measured: log2 fold change

PRG4 (UniProt Q92954)
inactive: [1] -0.095 | [2] 0.104 | [3] -0.05 | [4] 0.065 | [5] 0 | [6] 0.258 | [7] 0.203 | [8] 0.068 | [9] -0.016

PPP2R5C isoform 4 (UniProt Q13362)
UniProt Q13362, sequence (Q13362 whole entry, looked up): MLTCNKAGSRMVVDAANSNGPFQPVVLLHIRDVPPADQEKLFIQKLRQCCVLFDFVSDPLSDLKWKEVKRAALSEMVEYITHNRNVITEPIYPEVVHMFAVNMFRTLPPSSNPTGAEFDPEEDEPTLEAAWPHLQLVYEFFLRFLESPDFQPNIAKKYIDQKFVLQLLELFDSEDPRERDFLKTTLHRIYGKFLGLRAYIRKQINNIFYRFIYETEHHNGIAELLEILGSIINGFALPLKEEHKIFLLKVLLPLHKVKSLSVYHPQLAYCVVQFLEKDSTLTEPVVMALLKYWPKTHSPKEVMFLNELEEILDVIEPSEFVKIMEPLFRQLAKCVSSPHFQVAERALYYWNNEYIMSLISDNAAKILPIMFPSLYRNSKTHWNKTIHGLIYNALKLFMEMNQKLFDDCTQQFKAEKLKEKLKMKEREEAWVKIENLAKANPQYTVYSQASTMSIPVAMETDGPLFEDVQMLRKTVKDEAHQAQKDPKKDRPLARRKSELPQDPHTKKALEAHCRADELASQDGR
inactive: [1] -0.032 | [2] -0.019 | [3] -0.05 | [4] -0.025 | [5] -0.058 | [6] -0.008 | [7] 0.037 | [8] 0.052 | [10] -0.093 | [9] 0.095

PDE6D (UniProt O43924)
UniProt O43924, sequence (O43924 whole entry, looked up): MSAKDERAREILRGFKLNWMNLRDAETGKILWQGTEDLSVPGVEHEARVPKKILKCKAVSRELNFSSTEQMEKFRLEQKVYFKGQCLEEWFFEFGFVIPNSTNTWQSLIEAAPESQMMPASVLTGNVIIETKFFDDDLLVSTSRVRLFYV
inactive: [1] 0.266 | [2] 0.169 | [3] 0.191 | [4] -0.238 | [5] 0.026 | [6] 0.011 | [7] 0.385 | [9] 0.565

PPP1CA (UniProt P62136)
UniProt P62136, sequence (P62136 whole entry, looked up): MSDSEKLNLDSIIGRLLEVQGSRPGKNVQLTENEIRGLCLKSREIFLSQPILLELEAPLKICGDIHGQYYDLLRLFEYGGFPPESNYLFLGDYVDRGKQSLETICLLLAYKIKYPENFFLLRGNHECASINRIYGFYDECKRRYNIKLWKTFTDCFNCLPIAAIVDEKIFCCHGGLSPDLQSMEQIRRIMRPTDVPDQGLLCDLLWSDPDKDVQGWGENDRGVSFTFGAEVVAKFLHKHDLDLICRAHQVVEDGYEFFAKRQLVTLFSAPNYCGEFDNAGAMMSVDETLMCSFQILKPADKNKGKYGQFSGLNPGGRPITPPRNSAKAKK
inactive: [1] -0.053 | [2] -0.001 | [3] -0.002 | [4] -0.006 | [5] 0.008 | [6] -0.011 | [7] 0.018 | [8] 0.065 | [10] 0.023 | [9] 0.065

PPP1R12C (UniProt Q9BZL4)
active: [2] 0.612
inactive: [1] -0.085 | [3] 0.069 | [4] -0.26 | [5] -0.065 | [6] -0.213 | [8] -0.018 | [10] -0.219 | [9] -0.118

PSPC1 (UniProt Q8WXF1)
UniProt Q8WXF1, sequence (Q8WXF1 whole entry, looked up): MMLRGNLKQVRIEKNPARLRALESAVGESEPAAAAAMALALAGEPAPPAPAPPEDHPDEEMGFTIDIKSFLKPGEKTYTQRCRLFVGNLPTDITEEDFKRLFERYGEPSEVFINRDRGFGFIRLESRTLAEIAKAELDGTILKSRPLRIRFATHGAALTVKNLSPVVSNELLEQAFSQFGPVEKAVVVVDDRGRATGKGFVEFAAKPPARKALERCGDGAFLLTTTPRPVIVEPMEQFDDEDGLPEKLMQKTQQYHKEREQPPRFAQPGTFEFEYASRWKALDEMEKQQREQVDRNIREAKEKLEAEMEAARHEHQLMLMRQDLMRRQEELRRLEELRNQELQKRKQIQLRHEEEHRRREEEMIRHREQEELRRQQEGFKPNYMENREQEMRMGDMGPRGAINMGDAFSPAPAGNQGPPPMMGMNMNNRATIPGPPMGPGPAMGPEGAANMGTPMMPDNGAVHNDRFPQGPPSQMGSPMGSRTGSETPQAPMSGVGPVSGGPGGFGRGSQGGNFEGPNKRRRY
inactive: [1] 0.015 | [2] 0.088 | [3] -0.004 | [4] -0.179 | [5] -0.02 | [6] -0.112 | [7] -0.003 | [8] 0 | [10] -0.004 | [9] -0.033

PLCL1 (UniProt Q15111)
inactive: [1] -0.045 | [2] 0.039 | [3] -0.06 | [4] -0.197 | [6] -0.324 | [7] -0.116 | [8] 0.028 | [9] -0.018

PMPCA (UniProt Q10713)
UniProt Q10713, sequence (Q10713 whole entry, looked up): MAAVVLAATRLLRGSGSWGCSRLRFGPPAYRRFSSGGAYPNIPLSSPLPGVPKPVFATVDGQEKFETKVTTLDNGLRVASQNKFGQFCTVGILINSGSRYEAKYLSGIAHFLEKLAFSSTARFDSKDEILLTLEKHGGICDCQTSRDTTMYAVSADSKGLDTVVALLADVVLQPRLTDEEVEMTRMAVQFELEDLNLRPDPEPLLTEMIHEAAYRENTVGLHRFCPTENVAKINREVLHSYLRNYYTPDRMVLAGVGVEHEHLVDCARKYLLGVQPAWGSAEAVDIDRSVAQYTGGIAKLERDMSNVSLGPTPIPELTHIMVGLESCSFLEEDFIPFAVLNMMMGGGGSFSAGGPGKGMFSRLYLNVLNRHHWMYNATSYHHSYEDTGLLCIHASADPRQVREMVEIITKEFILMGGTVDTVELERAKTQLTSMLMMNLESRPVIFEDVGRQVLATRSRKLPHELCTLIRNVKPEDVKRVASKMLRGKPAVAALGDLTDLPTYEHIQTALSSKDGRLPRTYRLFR
inactive: [1] 0.063 | [2] 0.016 | [3] 0.024 | [4] 0.057 | [6] -0.096 | [7] 0.067 | [8] 0.04 | [9] 0.087
active: [5] 0.54 | [10] 0.285

PRPF38B (UniProt Q5VTL8)
UniProt Q5VTL8, sequence (Q5VTL8 whole entry, looked up): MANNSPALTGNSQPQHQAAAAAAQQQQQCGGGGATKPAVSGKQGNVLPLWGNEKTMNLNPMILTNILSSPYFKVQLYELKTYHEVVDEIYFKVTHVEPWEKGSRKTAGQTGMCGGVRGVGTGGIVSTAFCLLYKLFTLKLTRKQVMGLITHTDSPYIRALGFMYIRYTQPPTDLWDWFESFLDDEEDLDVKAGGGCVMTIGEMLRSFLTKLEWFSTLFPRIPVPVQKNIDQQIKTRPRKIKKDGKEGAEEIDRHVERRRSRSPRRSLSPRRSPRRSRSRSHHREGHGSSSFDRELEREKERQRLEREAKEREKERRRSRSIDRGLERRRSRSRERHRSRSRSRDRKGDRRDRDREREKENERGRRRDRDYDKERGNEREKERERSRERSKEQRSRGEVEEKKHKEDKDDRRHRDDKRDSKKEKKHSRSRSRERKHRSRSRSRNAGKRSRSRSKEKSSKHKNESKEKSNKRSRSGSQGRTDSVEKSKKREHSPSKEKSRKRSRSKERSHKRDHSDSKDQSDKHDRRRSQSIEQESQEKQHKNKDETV
active: [4] -1.9
inactive: [1] -0.016 | [2] -0.015 | [3] 0.049 | [5] -0.022 | [6] -0.008 | [7] 0.012 | [8] -0.04 | [10] -0.067 | [9] 0.004

PSMD12 (UniProt O00232)
UniProt O00232, sequence (O00232 whole entry, looked up): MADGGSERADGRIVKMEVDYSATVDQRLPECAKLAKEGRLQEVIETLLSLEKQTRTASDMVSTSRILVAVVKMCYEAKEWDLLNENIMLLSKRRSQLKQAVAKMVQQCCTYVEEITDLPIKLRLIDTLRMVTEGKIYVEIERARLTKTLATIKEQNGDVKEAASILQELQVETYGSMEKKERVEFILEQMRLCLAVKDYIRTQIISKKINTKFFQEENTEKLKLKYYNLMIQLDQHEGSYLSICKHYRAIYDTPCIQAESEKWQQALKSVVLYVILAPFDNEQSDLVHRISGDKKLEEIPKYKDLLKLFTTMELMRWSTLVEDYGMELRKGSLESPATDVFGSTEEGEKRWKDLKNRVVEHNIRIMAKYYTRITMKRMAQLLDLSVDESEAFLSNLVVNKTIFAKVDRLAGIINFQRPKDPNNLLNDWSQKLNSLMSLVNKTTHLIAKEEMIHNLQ
inactive: [1] 0.119 | [2] 0.033 | [3] 0.026 | [4] 0.044 | [5] 0 | [6] -0.001 | [7] -0.088 | [8] -0.022 | [10] 0.019 | [9] -0.034

PCBP2 (UniProt F8VRH0)
inactive: [1] 0.293 | [2] -0.039 | [3] -0.347 | [4] -0.215 | [5] -0.146 | [6] -0.009 | [7] 0.112 | [10] 0.067 | [9] 0.129

PKM isoform 2 (UniProt P14618)
UniProt P14618, sequence (P14618 whole entry, looked up): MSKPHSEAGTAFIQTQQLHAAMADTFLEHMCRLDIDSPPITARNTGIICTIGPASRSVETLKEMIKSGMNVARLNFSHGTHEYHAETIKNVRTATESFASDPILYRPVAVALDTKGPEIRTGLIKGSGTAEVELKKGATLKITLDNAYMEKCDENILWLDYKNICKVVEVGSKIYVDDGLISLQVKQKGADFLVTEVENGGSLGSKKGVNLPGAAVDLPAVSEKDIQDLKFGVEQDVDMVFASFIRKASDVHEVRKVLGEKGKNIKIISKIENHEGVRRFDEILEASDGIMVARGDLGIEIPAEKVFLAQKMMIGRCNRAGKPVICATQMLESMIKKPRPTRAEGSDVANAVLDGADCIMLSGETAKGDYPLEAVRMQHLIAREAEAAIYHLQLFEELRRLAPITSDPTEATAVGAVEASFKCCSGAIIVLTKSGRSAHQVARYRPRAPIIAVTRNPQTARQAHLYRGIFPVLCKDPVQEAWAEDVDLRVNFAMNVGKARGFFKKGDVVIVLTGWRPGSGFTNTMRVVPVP
inactive: [1] -0.155 | [2] 0.029 | [3] 0.121 | [4] -0.104 | [5] -0.014 | [6] 0.198 | [8] 0.017 | [10] 0.209 | [9] 0.05

PLK1 (UniProt P53350)
UniProt P53350, sequence (P53350 whole entry, looked up): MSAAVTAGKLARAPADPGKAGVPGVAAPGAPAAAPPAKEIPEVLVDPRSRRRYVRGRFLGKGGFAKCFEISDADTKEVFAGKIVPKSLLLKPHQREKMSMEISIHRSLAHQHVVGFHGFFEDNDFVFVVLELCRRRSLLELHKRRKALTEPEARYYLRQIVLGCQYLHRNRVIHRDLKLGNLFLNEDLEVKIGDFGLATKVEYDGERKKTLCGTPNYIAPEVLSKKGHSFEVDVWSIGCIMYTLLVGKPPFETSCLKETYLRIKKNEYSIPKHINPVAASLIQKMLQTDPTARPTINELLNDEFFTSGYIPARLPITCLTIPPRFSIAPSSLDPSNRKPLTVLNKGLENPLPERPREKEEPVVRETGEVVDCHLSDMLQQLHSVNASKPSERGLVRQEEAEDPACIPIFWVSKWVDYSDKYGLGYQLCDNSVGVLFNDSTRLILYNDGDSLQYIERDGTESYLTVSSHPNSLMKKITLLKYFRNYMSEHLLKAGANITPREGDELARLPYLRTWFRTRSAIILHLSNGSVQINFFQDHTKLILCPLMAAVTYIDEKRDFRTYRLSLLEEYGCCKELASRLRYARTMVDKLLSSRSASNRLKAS
active: [4] -1.37
inactive: [1] -0.048 | [2] 0.003 | [3] -0.062 | [5] -0.125 | [6] 0.152 | [7] 0.006 | [8] -0.013 | [10] 0.019 | [9] 0.003

PPT2 isoform 3 (UniProt Q9UMR5)
UniProt Q9UMR5, sequence (Q9UMR5 whole entry, looked up): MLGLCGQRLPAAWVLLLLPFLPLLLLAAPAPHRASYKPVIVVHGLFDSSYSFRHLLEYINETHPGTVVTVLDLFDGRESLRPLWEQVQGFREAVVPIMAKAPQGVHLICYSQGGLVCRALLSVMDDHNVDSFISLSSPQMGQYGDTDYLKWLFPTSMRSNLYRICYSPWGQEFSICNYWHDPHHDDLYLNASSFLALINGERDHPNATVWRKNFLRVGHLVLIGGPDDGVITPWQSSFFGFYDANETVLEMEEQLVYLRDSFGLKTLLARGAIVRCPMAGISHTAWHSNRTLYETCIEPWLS
inactive: [2] -0.013 | [3] 0.031 | [4] 0.013 | [5] 0.055 | [6] -0.045 | [7] 0.07 | [8] 0.037 | [10] 0.013 | [9] 0.034
active: [1] -0.301

PARP16 isoform 3 (UniProt Q8N5Y8)
UniProt Q8N5Y8, sequence (Q8N5Y8 whole entry, looked up): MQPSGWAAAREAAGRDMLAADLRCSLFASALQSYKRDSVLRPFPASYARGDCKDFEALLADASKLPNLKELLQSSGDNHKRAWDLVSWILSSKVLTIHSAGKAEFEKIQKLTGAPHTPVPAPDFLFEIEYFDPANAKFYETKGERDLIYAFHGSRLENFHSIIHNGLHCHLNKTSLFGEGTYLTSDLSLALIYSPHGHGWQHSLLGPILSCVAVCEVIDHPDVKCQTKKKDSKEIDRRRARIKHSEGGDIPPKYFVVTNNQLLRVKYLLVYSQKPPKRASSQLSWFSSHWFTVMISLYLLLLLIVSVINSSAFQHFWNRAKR
inactive: [1] 0.096 | [2] -0.005 | [3] -0.034 | [4] -0.019 | [5] -0.009 | [6] 0.053 | [7] 0.011 | [10] -0.092 | [9] 0.089
